According to the supplement of paper PMC11417369:
Over roughly 25,000 sequences, “ln(normalized median fluorescence intensity)” has its median near 9.7; the highest 2% begin near 11. Shown is part of a subset that was picked to be rich in the highest values.

Each sequence was assayed on PfAP2-HC AP2 domain (GST-tagged) (assay: gcPBM binding intensity (ln(normalized median fluorescence intensity)); higher = stronger DNA binding).
In short: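 Using an Agilent 4 × 180k array, primer-extended double-stranded 36-bp intergenic genomic probes and negative controls were exposed for 1 h to GST-fused P. falciparum DNA-binding domains expressed in E. coli. Binding was carried out in 1× PBS with 1% milk, 0.2 mg/ml BSA, 0.5% salmon testes DNA and 0.03% Triton X-100, and protein was detected with Alexa488 anti-GST antibody and a 488 nm scan. Binding intensity is the highest Masliner-normalised natural-log median intensity across replicate spots of either probe orientation.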

Sequence	gcPBM binding intensity (ln)
CACTTAAAAAGCTAACGTACAAATACACATATATAA [XGTACX_site1851]	9.66
AACAAATACGGACACACACACACACTAGAAAAAAAA [CACACA_site4442]	11
TTTTTTAATATTTATACATGCATGCCGATTACTATA [TGCATGCA_site26]	9.87
TCTTTTTTTTTACATACTTTTTTCCTTTTTTTTTTA [CACACA_negctrl_site1429]	9.71
ACATCAAGCAGACACACACACACACCCACCCACCCA [CACACA_site8012]	11.5
CAAGAAAAGAAACACACACACATATATATATATATA [CACACA_site3881]	11.2
GTTACACAAACAAACACACACACACGCACGCACAAA [CACACA_site7191]	11.3
AATACATACGGACACACACACACATATATATATATA [CACACA_site5884]	11.6
AAGAAATAAATACATACACACATATATATATATATA [CACACA_site3362]	10.3
TATATGTTATATTTAACACACATATAAGGTACATAT [CACACA_site612]	9.83
AAATAAATACTAGGCACACACACATATATATATATA [CACACA_site2079]	11
GTTAATTGAAGATTCACACATAAATATATATATAAT [CACACA_site5482]	9.61
AAAAATAAAAGGTGTGCACACAAAAATATATATATA [CACACA_site8507]	10.5
CAAAACATTTTATCTACACACATATATAAATAAATA [CACACA_site3220]	9.77
TATGTGTTCAGTATTGCACACACACTCCAAAATAAA [CACACA_site8018]	10
AAGAAAAAAAAAAAAACACACATATATATATATATA [CACACA_site2027]	10.2
TACATATTACTATTCAGTACATATTTTTTTTTCATT [XGTACX_site7468]	9.81
TATTTCATAATAAATTGTACGCGTAGAAAACCATGA [XGTACX_site7506]	9.99
TGAACATACATCAAAAGTACAAACTCGCATGTTATA [XGTACX_site3320]	9.67
TATATGCTATAATATACACACATACCTATATTTATA [CACACA_site6383]	9.94
ATTTTTTCTTTTTTTTTTCCGTTTTTTTGGACATTT [CACACA_negctrl_site1174]	9.75
TACACATACAGACATACACACATACACATATACACA [CACACA_site6918]	10.5
TATATATATATATATACACACATACAGATATATATT [CACACA_site4629]	9.88

Sequence	gcPBM binding intensity (ln)
AGAAGCATACATCAAGCACACACACCCACACCCACA [CACACA_site8014]	11.4
TTTTACATATATATATGTACGAAAATGAAAAGGTCA [XGTACX_site5576]	9.59
AAAAAAAAAAAACACACACACACAAATATATAAAAA [CACACA_site1171]	10.6
AAATAACACATATATACACACATATAAATATAATAT [CACACA_site2692]	10.3
ATATAAGAAATAAAGAAAAATGTGTTTTTTTTTTTT [XGTACX_negctrl_site396]	9.6
TTATTTTATTTTAAAAAAAACAATATAAATTCAAAG [GTGCAC_negctrl_site57]	9.09
TACACCAAAAAAAAACGTACAAAATCCCACCCAGAC [XGTACX_site4622]	11.1
ACCATACATACATACACACACACACCCATATATATA [CACACA_site2917]	10.6
ATATTTTTTTCATAGACACACACAATATATCTGTTT [CACACA_site8993]	10.1
AGAGAATAAATATAAAGTACATATATAAATATATAT [XGTACX_site5055]	9.7
TAAAATAAAACAAACACACACACACCCCCACAAAAA [CACACA_site3850]	10.8
TAAAATTTTTTTGTTTGTACATATATATATATAATA [XGTACX_site5609]	9.53
GTTATATAAACATATGCATGTGAAGTGTTTATTAAT [TGCATGCA_site183]	9.8
TATACATAGATATATACACACATATATTTATATACA [CACACA_site6328]	9.92
AAGAAAAAATGATGAATAGAGATCAAATCTATATAT [TGCATGCA_negctrl_site29]	9.65
AGTATATAAAATACTGTATCGATGGGGGAGGGCGCA [CACACA_negctrl_site1612]	9.91
AACACATACAAACACACACACAAAAAAAAAAAAAAA [CACACA_site393]	10.4
TATATATATAGACACACACACATATAAATAAATAAA [CACACA_site444]	10.4
AACATATTAATGTACACACACCCACGCACAAACAAA [CACACA_site7320]	10.4
ATATCTTATGTTATCACACACACACGCACAAAACAG [CACACA_site6800]	10.3
CAAATACACGGACACACACACACAAAAAAAAAAAAA [CACACA_site6385]	11
TATATATAAATAAACACACACAAATATAATAAAAAA [CACACA_site3526]	10.9
